From PubChem BioAssay (NCI)
Compounds without any hit were thinned out: in the full panel of roughly 83,000, 20% have a hit.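 Method: cells in 96-well plates; compound added at one concentration; 48 h incubation; percent growth measured; values under 10 scored active.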 Values without a mark were called inactive. Calls of active or inactive are those of the source.

Tested on: RXF 393 renal
Assay: NCI-60 one-dose screen, 48 h (100 = growth as untreated, 0 = no growth, -100 = all killed)
Conditions: 10 µM unless noted

| SMILES | growth |
| --- | --- |
| CC(=O)Oc1ccccc1C(=O)N=C1[Se]CCCN1C(=O)c1ccccc1OC(C)=O | 6.8% (active) |
| O=C1NC(=O)C(Cn2cnc3ccccc32)N1 (centres undefined) | 114% |
| O=C1CCC(C(=O)NCCNCCNC(=O)C2CCC(=O)N2)N1 (centres undefined) | 101% |
| COc1cccc(-c2nc(-c3ccc(NC(=O)c4ccccc4)cc3)[nH]c2-c2ccnc(Br)c2)c1 | -44.3% (active) |
| Nc1cc2c(cc1Br)-c1cc(Cl)ccc1C2=O | 101% |
| COc1cc2cc(Oc3ccc(NC(=O)Nc4cc(C(F)(F)F)cc(C(F)(F)F)c4)cc3)c(C)nc2cc1OCCN1CCOCC1 | 26% |
| CCCCOc1nc2ccc(OC)cc2cc1-c1cc(-c2ccc(Cl)cc2)nc(-c2ccc(Cl)cc2)c1 | 101% |
| COc1ccc(N2C(=O)C(Oc3ccccc3)C2c2ccc(C)cc2)cc1 (centres undefined) | 126% |
| CC(C)c1cc(C(C)C)c(S(=O)(=O)Oc2ccc(NC(=O)c3ccc(Cl)cc3)cc2)c(C(C)C)c1 | 51.4% |
| COc1cc(C2CC(c3cccc(Br)c3)=NN2C(C)=O)cc(OC)c1OC (centres undefined) | 33.3% |
| Brc1ccc2[nH]cc(-c3nc(-c4c[nH]c5ccncc45)cs3)c2c1 | -91.8% (active) |
| O=C(N/N=C/c1c(Cl)cccc1Cl)c1ccc(C(F)(F)F)nc1Nc1cccc(C(F)(F)F)c1 | 40.8% |
| Cc1[nH]c(C(=O)Nc2ccc(C(=O)N3CCNCC3)cc2OC(C)C)c(Cl)c1Cl | 71.3% |
| O=c1c2cc(F)cc(Cl)c2sc2c(NCCCNCCO)nc3ccccc3c12 | 80.3% |
